Results reported in PubChem BioAssay (EPA / NIEHS).
Inconclusive results are not listed. Active and inactive are the calls of the source. The calls were made as follows, unless noted: active = hit-call score of the fitted dose curve at least 0.9, where 1 is the maximum; inactive = score below 0.9.

Columns and labels:
[1] = ACEA_ER_AUC_viability: ACEA Biosciences xCELLigence Real-Time Cell Analysis on Estrogen Receptor Agonism for Viability (AID 2283782; active = hit-call score of the fitted dose curve at least 0.9, where 1 is the maximum;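 also: hit means loss of impedance signal meaning reduced cell growth or viability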)
Summary of the method: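 Viability endpoint: reduced impedance area under the curve relative to DMSO, recorded by real-time electrode sensing over ~80 h of continuous exposure. Duplicate plates of T47D in hormone-depleted medium; eight concentrations, 1:4 dilutions, 100 uM maximum.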

[2] = STM_H9_NormalizedViability: Cytotoxicity Assessment at 120 hours in the Stemina devTOX quickPredict H9 human embryonic stem cell (hESC)-based Assay (AID 2283784; active = hit-call score of the fitted dose curve at least 0.9, where 1 is the maximum)
Summary of the method: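 Here, H9 cells received test compound with daily medium renewal. Each plate included methotrexate references (1uM, 5 nM), 0.1% DMSO and media blanks; CellTiter-Fluor RFU was normalized to DMSO.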

[3] = CCTE_Shafer_MEA_acute_spike_number: CCTE's Neural Acute Assay for Total Number of Spikes, Shafer Lab (AID 2284008)
Summary of the method: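 Read-out is the total spike count over 40 min, expressed as percent change from each well's own pre-treatment baseline and fitted in the loss direction against DMSO. Rat cortical neurons were exposed at 0.03-40 uM on DIV 13 or 15.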

[4] = CCTE_Shafer_MEA_acute_firing_rate_mean: CCTE's Neural Acute Assay for Mean Firing Rate, Shafer Lab (AID 2284009);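 also: analyzed for loss of signal so actives lower firing rate relative to DMSO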
Summary of the method: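 Primary rat cortical neurons on 16-electrode MEA wells were exposed on DIV 13 or 15 to compound (0.03-40 uM). Spike counts per recording time, averaged over electrodes, were compared between 40-min baseline and 40-min post-exposure recordings as percent change.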

[5] = CCTE_Harrill_HTTr_Viability_MCF7: CCTE's 6-hour Cell Viability Assessment for the High-Throughput Transcriptomics (HTTr) Platform, in MCF-7 cells cultured in DMEM + 10% fetal bovine serum, Harrill Lab (AID 2284010)
Summary of the method: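 Eight-point concentration series, six-hour exposure. Propidium iodide exclusion imaged to assess membrane integrity as a cytotoxicity readout; bidirectional fitting was done with DMSO as negative control and activity baseline.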

[6] = CCTE_Shafer_MEA_acute_burst_number: CCTE's Neural Acute Assay for Single-Electrode Bursts, Shafer Lab (AID 2284013)
Summary of the method: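 Primary rat cortical neurons on 16-electrode MEA wells, DIV 13 or 15, exposed to compound (0.03-40 uM; ≥3 wells); 40-min recordings at 37 C before and after treatment. Burst count expressed as percent change from baseline, DMSO as negative control.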

[7] = CCTE_Shafer_MEA_acute_burst_duration_mean: CCTE's Neural Acute Assay for Mean Burst Duration, Shafer Lab (AID 2284014);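 also: hits are decreases in mean burst duration relative to DMSO controls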
Summary of the method: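 Mean burst duration was compared between a 40 min baseline and a 40 min recording in the presence of compound (0.03-40 uM, 37 C), giving percent change per well. Cultures were rat cortical neurons at DIV 13 or 15; wells needed ≥10 active electrodes.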

[8] = CCTE_Shafer_MEA_acute_per_burst_spike_number_mean: CCTE's Neural Acute Assay for Average Number of Spikes Per Burst, Shafer Lab (AID 2284015);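 also: hits are decreases in mean spikes per burst versus baseline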
Summary of the method: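 Primary rat cortical neurons on 48-well MEA plates, treated on DIV 13 or 15 at 0.03-40 uM. Spontaneous activity recorded 40 min before and 40 min after compound at 37 C; percent change in mean spikes per single-electrode burst per well, fitted in the loss direction versus DMSO.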

[9] = CCTE_Shafer_MEA_acute_interburst_interval_mean: CCTE's Neural Acute Assay for Mean Interburst Interval, Shafer Lab (AID 2284016);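 also: percent change of mean interburst interval versus each well's own pre-dose baseline; curves fitted for decrease in interburst interval relative to DMSO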
Summary of the method: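 Primary rat cortical neurons on 16-electrode MEA wells were recorded 40 min at baseline on DIV 13 or 15, then 40 min after compound (0.03-40 uM), at 37 C. Value is percent change in mean interburst interval per well, DMSO as negative control.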

[10] = CCTE_Shafer_MEA_acute_burst_percentage_mean: CCTE's Neural Acute Assay for Percentage of Spikes in a Burst, Shafer Lab (AID 2284017)
Summary of the method: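 Primary rat cortical neurons on 16-electrode MEA wells; 40 min baseline recorded at DIV 13 or 15, then 40 min after compound (0.03-40 uM) at 37 C. Well-mean fraction of spikes in single-electrode bursts; percent change from baseline, DMSO as negative control.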

[11] = CCTE_Shafer_MEA_acute_burst_percentage_std: CCTE's Neural Acute Assay for Standard Deviation of Burst Percentage, Shafer Lab (AID 2284018);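 also: fitted in the negative direction so actives lower burst percentage SD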
Summary of the method: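 Value is percent change from baseline in the across-electrode SD of spikes-in-bursts percentage, wells with >/= 10 active electrodes. Acute 40-min exposure to 0.03-40 uM on DIV 13 or 15 rat cortical cultures, recorded at 37 C after 40-min baseline.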

[12] = CCTE_Shafer_MEA_acute_per_network_burst_spike_number_mean: CCTE's Neural Acute Assay for Average Number of Spikes in a Network Burst, Shafer Lab (AID 2284019)
Summary of the method: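 Percent change from baseline in mean spikes per network burst, spikes detected at 8x rms noise. Each compound at 0.03-40 uM in at least three wells of rat cortical cultures, recorded 40 min before and 40 min during exposure.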

[13] = CCTE_Shafer_MEA_acute_per_network_burst_spike_number_std: CCTE's Neural Acute Assay for Standard Deviation of Number of Spikes in a Network Burst, Shafer Lab (AID 2284020);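 also: fitted for decrease in spike-number SD versus DMSO so actives lower it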
Summary of the method: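 Endpoint: percent change from 40 min baseline in standard deviation of spikes per network burst, after 40 min compound exposure (0.03-40 uM, 37 C). Cortical rat neurons on MEA at DIV 13 or 15; spikes detected at 8x rms noise, 300-5000 Hz band-pass.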

[14] = CCTE_Shafer_MEA_acute_per_network_burst_electrodes_number_mean: CCTE's Neural Acute Assay for Mean Number of Electrodes in a Network Burst, Shafer Lab (AID 2284021);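 also: curves fitted for decreases only so hits reduce electrodes per burst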
Summary of the method: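 Primary rat cortical networks, mwMEA, 37 C. 20 min stabilization, 40 min baseline, compound 0.03-40 uM, 40 min re-record. Wells need >=10 active electrodes; percent change per well, negative fitting direction.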

[15] = CCTE_Shafer_MEA_acute_network_burst_percentage: CCTE's Neural Acute Assay for Percentage of Network Bursts, Shafer Lab (AID 2284022);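 also: curves fitted for loss so actives lower network burst percentage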
Summary of the method: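 Readout is the fraction of spikes falling in network bursts, expressed as per-well percent change from a 40-min pre-exposure baseline. Primary rat cortical neurons on MEA were exposed to 0.03-40 uM compound on DIV 13 or 15 and recorded for 40 min at 37 C.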

[16] = CCTE_Shafer_MEA_acute_cross_correlation_HWHM: CCTE's Neural Acute Assay for Cross Correlation at Half Width at Half Maximum, Shafer Lab (AID 2284026);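 also: spontaneous network firing of rat primary cortical neurons on multiwell microelectrode arrays; percent change per well from pre-dose baseline in spike cross-correlogram half width; hits are a decrease in cross-correlogram half width relative to DMSO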
Summary of the method: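 Rat cortical neuron cultures on microelectrode arrays were equilibrated 20 min at 37 C, recorded 40 min at baseline, then 40 min after compound addition (0.03-40 uM, ≥3 wells). Spikes were detected at 8x rms noise after 300-5000 Hz band-pass filtering.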

[17] = CCTE_Shafer_MEA_acute_synchrony_index: CCTE's Neural Acute Assay for Synchrony, Shafer Lab (AID 2284027);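 also: network synchrony index of spontaneous spiking in primary rat cortical neurons on MEAs; fitted for loss of signal so actives lower synchrony relative to DMSO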
Summary of the method: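 Acute exposure of rat primary cortical neurons (DIV 13 or 15) at 0.03-40 uM. Synchrony index, 40 min before vs after, as % change relative to DMSO control.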

[18] = CCTE_Shafer_MEA_acute_AB: CCTE's Alamar Blue Assay for Cytotoxicity in the Neural Acute Assay, Shafer Lab (AID 2284069; active = hit-call score of the fitted dose curve at least 0.9, where 1 is the maximum;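 also: active compounds lower the viability signal compared with DMSO wells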)
Summary of the method: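 Read-out: resazurin fluorescence (ex 544, em 590 nm) after CTB reagent at 1:6 dilution in fresh media. Cells: primary rat cortical neuron networks, DIV 13 or 15, chemically exposed on MEA plates; DMSO as negative control/baseline.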

IYD (gene 389434) = test: CCTE_GLTED_hIYD: CCTE's human Iodotyrosine Deiodinase (xIYD) Inhibition Assay, Great Lakes Toxicology and Ecology Division (GLTED) Lab (AID 2284317; active = hit-call score of the fitted dose curve at least 0.9, where 1 is the maximum;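 also: cell-free human IYD enzyme made in baculovirus insect cells; iodide freed from monoiodotyrosine measured by cerium arsenite color change at 420 nm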)
Summary of the method: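 Iodide liberated from monoiodotyrosine by baculovirus-expressed human IYD over 3 h was determined colorimetrically (Sandell-Kolthoff, 420 nm) after Dowex separation; inhibition is loss of signal versus DMSO.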

Measured: AC50

c1cc[n+]2c(c1)-c1cccc[n+]1CC2
active: [1] 22.8 µM | [2] 7.82 µM | IYD (gene 389434) 11.4 µM
inactive: all other assays above
